# About 210 (0.4%) of roughly 52,000 sequences were called active. Many of the other results were omitted from the sample, so actives are more common in it than they were. Values without a mark were called inactive.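 Rule for the calls: active = gene whose silencing raises cell survival under the drug, median off-target-corrected z-score across its silencing RNAs 2 or more; inactive = the rest.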
# Assay: Resistance to Poly (ADP-Ribose) Polymerase inhibitor: Gene Identification via Genome-wide siRNA Screen
# Conditions: mouse BRCA2 R2336H ES cells, olaparib, CellTiter-Glo viability; active compounds read high
# Outline: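 Mouse BRCA2 R2336H ES cells were reverse-transfected with siRNA (20 nM final), treated at 48 h with 500 nM olaparib, and read by CellTiter-Glo after 72 h. Scores: MAD-based z per siRNA, median per gene, seed off-target correction.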
row,Sequence,z-score
1,GGUAACUGAGAAAACCAGATT against Adam29,1.12 (active)
2,GCAUCUUCGAGGUUUCAAATT against BC006583,2.47
3,GGUCCCAGUGUCAUGUCUUTT against Cdipt,0.00151
4,GCUUUUACAAGACCUGUUCTT against Pde2a,1.02 (active)
5,GCAUCCUACGCAUUAAAUCTT against Olfr146,-0.12
6,GCUUUUGAUCCACAGAUUUTT against Prss33,2.34 (active)
7,GGGUAGCUGGCGAAUCAAATT against Ptpro,1.43
8,GGAAUUCAACUCAGAUAAGTT against C3,-0.52
9,GGAGUUGAAGUUUGUGACATT against Acpp,2.3 (active)
10,GGUGAUCAAUCCUCUAAUATT against Cri2,3.03
11,CGAGGGAUAAGAGUCUACGTT against D4Bwg1540e,-0.0629
12,GGAGGAUACCUUCUUCUACTT against Mta3,0.46
13,GGGCUGAUGUGGGCUAAAUTT against 1110001E17Rik,4.07 (active)
14,GGCCUUUCUGGAGAAGAUGTT against Stfa3,-0.717
15,GGAUUACGGUCACUGCCAUTT against Gabrr2,1.39
16,GGUGAUGUCUCGGUACCCATT against Mvk,-0.664
17,GGCUGAAGCAGUCUGUUGCTT against Rpp14,-0.655
18,GCUAAUUUGACAAAGACGGTT against Bfsp2,1.26
19,GGUUGACAUCGACCAAUCATT against Klhl1,1.3 (active)
20,CGAUCUUCCAAACCCUCUUTT against Dhh,-0.652
21,GGUGAUACGUAUUUUUUAGTT against 2700050F09Rik,1.03 (active)
22,CGAGGUGACCUACAAGAUUTT against AI481750,0.982
23,GGCCAGCAGACUAUUUAUUTT against 1110021N07Rik,-1.57
24,CUAGUAGGGUCAGAAUUUUTT against Olfr329,2.11
25,GGUUUUUGAGCCAUAUCCATT against 4632404H22Rik,0.625
26,GCAACUAGCCUGUUCUAUCTT against AI325941,1.68
27,CGGCCUAUCUCUUGGUUUATT against Usp18,2.69 (active)

row,Sequence,z-score
1,GGCUGUGGACUUUUGUAAUTT against 3110002H16Rik,0.704
2,GGCUGAGAUCUGAAAUUGATT against Krt2-5,0.59
3,GCUGUUGGUUUCUACUCACTT against Adam21,1.43 (active)
4,GGACUUUUAUUUUGUUAGCTT against Pacsin2,3.01 (active)
5,GGCUUUGUGCUAAAAAAAATT against Pgm2l1,0.12
6,GCUCUACUGCUUCCUUGUUTT against Olfr973,-2.32
7,GGAACGAGACUCAUCUUCUTT against Cic,1.35 (active)
8,GCAUGCAUGAUGGAUCUUCTT against Gabrb1,-2
9,GGGAGAUCUUUAAGAGAAATT against Tcfap2a,-0.65
10,UCAAACUAGGUGCUGUUGUTT against Olfr584,-1.11 (active)
11,GGAGAAACUUCAACUCUUATT against Resp18,0.73
12,GGGUAGACAGAAAGCCUUUTT against Olfr111,-0.573
13,GGAAUGUUCUGUCGCUAUGTT against Nrp1,0.0552
14,CCUUGUACACGGAUUGAAUTT against Itga6,2.44 (active)
15,CCUCUAGUAAAGAAAUAGATT against 2610019N13Rik,-2.5
16,GGCUAGAGACUUGGUUUUUTT against E430025L02Rik,1.23
17,CCAGCACUCAAUCCUGUAATT against Olfr305,-1.73
18,GGAUGGUGACAUGAAAAUCTT against Ifng,-0.37
19,GCGAUUCAAACUUAUUCGATT against Pcdhb15,0.749
20,GCCAUUAAUAAUCAGUACUTT against Sh2bpsm1,0.686
21,GGUGAUCUUCAAAUUGGAGTT against Zfp90,-0.401
22,GGGAGCUCCAUUUAAAUUATT against A230103N10Rik,0.137
23,CCCUCAACUUUCAGAUCAGTT against Ard1,0.611
24,GCAGCACCUUUGUGGUUCCTT against Ins2,-0.904
25,GGCAUCACUGAUGAAUGAATT against Pacsin2,-0.947 (active)
26,GGACUACCUCACACUCUUCTT against Oprs1,-0.235
27,CCUCAGAUUUCAACCAUAGTT against 2700087I09Rik,1.64

row,Sequence,z-score
1,GCGCAUAUUUUAUCAACUCTT against Plcb3,1.31 (active)
2,GGUCUUCUACAACUCGGAATT against Sgpp1,-0.0398 (active)
3,CCCUAAAACCAAAUGUACATT against E130014J05Rik,6.23 (active)
4,CCCGCUCAAGAUCCUGUUUTT against 2310011J03Rik,-1.85
5,CCGUAUCCGGCAUUGGAUUTT against Mrps16,0.345
6,CCAUUACACAAAGUUUUGCTT against Stard6,0.874
7,GGGAGAAUUACCAAGAUCUTT against Elac1,2.5
8,GACAAGACAAGUUUUGGUATT against Elmo1,-0.497
9,GGAAGGAAGAGAAAAACAATT against D11Ertd730e,-1.34
10,GGACACUUAGCAGCAAAGGTT against Lsm7,-1.42
11,CGAUUUCAGCUUAAAGCACTT against Lmo3,1.44
12,GGACCUCAGCGAAGACAAUTT against BC034097,2.03 (active)
13,GCCCAAUAUACUCUAAGGGTT against Cdh20,0.338
14,GGAAAUGCCUUCAGAAAUUTT against Slc9a3r1,0.863
15,GGCCCAUUUUGGUGUGCAUTT against Hyal3,-0.6
16,GGCAAGAAUCAAGGAGAGATT against Nek1,1.44
17,GGAGCUUCUAGAGAAGAUCTT against Leng5,-2.29
18,GCAAGAUUCAGAGUGCAGCTT against 4932441K18,-0.922
19,GACCGAGUUCAAAGCGAACTT against Atp5e,-2.59
20,GCAUCAAAAUCGGUUUCUGTT against 4930526D03Rik,-0.28
21,GGCCUAAGGACAAUUAUUUTT against 9130022A01Rik,0.222
22,GGAAAAGUCCUGUAAAAUUTT against Dmrta1,0.431
23,GGAUUUCCUGGAAAAUUCCTT against Siat8a,0.62
24,GGAACAUUACCAUCAAGCUTT against Eif2s3x,-2.52
25,GGGUGAAAAGCAUUUCUGUTT against MGI:1923902,1.38
26,GUCCAUCAGCAGCUCAAUGTT against Ifna5,-0.126
27,GGAAAAUGUUUUACCAAUGTT against 4930470D19Rik,0.0823

row,Sequence,z-score
1,GGAACUGAUGAAUAUUUCATT against Chrnb1,0.177 (active)
2,CCCUGAACGAAUAAUCGGCTT against Cbx3,-0.637
3,GGUCCUUCCUCAGAUCCCUTT against 5730457F11Rik,1.66 (active)
4,AACAGCAUCUUUGUGGUCCTT against Ins1,-0.451
5,CCUGAUAUAUGACUUUGGCTT against Ntf5,-0.0586
6,CGAUUUGGCCUUGAUGGGUTT against Wtip,-0.561
7,CCAUGAUCAAGAUUGUGCUTT against Slc29a1,-0.707
8,GGACUUAUCGGUUAUCUUUTT against Nap1l2,0.654
9,GGCACAGAAAUUAUGUUCUTT against 1810012H11Rik,-0.685
10,GGAAAUGCUUCUGAGCUAGTT against 5830417C01Rik,0.677
11,CCUCUCCAACAACCAACUATT against 2900010D03Rik,-1.42
12,CCACAGCCAAAUGCACAAGTT against Gm1631,-0.237
13,GGAACACCGAACAUAAAUATT against Gm610,-0.526
14,GGAGAAGAAGAAAAGAACATT against Pom121,-3.12
15,CCGUAAUUGAUUCUUUACUTT against Kif3a,2.25 (active)
16,GGUUGACACAGAUGAAGAGTT against Rdh9,-0.356
17,GCAAGAGUCUGCUACGACATT against Opn1sw,0.0796
18,GGAAUGCCGGAUUGCUCACTT against BC008163,1.25
19,GGCGAAGGUGUAGAAUCUCTT against A830094I09Rik,2.23 (active)
20,CUCUCGAACAAUCAACCACTT against Olfr315,-0.314
21,CCUUCUGUAGUUGGAAUCATT against 1110038F21Rik,-0.558
22,GAGUCCCUUGGCAGCUCAUTT against Klra8,-0.753
23,GCACUAGUUCUCAAUUUAATT against Antxr1,0.317
24,GGCCAAAGAGGAGGAAAACTT against D5Bwg0834e,-0.569

# Reference: PubChem BioAssay AID1347423 (Functional Genomics Laboratory (NCATS/FGL), 2020)
